Measurements from PubChem BioAssay (NCI).
About 83,000 compounds went through this panel and 20% of them were active in at least one assay; those are over-represented in the sample as a whole.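 Method: cells in 96-well plates; compound added at one concentration; 48 h incubation; percent growth measured; values under 10 scored active.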 Calls of active or inactive are those of the source.

System: MDA-MB-435 melanoma
Assay: NCI-60 one-dose screen, 48 h (100 = growth as untreated, 0 = no growth, -100 = all killed)
Conditions: 10 µM unless noted
Experimental: Growth inhibition of the MDA-MB-435 human Melanoma tumor cell line is measured as a screen for anti-cancer activity. Cells are grown in 96 well plates and exposed to the test compound for 48 hours. Compounds are tested at a single concentration, which is 10^-5 M for most compounds. The reported endpoint is percent growth (GI% or GIPRCNT), where numbers from 0 - 100% represent growth inhibition, and numbers from -100% - 0 represent cell death. For example, a value of 40 represents 60% growth inhibition. A value of 0 means no net growth occurred over the course of the experiment. A value of -40 indicates 40% of cells at the beginning of the experiment died by the end of the experiment. A value of -100 means all cells are dead at the end of the experiment.
NCI-60 Human Tumor Cell Lines Screen was performed using the standard one-dose NCI protocol, which is described in more detail at https://dtp.cancer.gov/discovery_development/nci-60/default.htm.
Compounds with GIPRCNT values below 10 were considered active. Activity score was based on GIPRCNT using the following formula: […]
Score is 0 for GIPRCNT values of 100 or above, 50 for GIPRCNT values of 0, and 100 for GIPRCNT values of -100.

Row | Compound | growth
1 | COc1ccc(-c2nc3cc(C(=O)NC4CCCCC4)ccc3n2C2CCCCC2)cc1 | 99.4% (inactive)
2 | C#CCOc1cccc(-c2ncnc3cc(NC(=O)CCl)ccc23)c1 | -24.7% (active)
3 | Cc1ccc(-c2nn(CC(=O)N3CCOCC3)c(N)c2C#N)cc1 | 99.2% (inactive)
4 | CNC(=O)c1cc(Oc2cccc3nc(NC(=O)Nc4ccc(F)cc4F)ccc23)ccn1 | 32.6% (inactive)
5 | CCN1C(=O)N(CC)C2C1NN=c1s/c(=C3\C(=O)N(C)c4ccccc43)c(=O)n12 (stereo not given) | -34.4% (active)
6 | Cn1cc(-c2nc(-c3c[nH]c4c(Cl)nccc34)cs2)c2ccccc21 | 96.4% (inactive)
7 | N#C/C(=C/C=C/c1ccccc1)S(=O)c1ccccc1 (stereo not given) | -29.8% (active)
8 | COC(=O)[C@H](C)NC(=O)[C@@H]1CCCN1C(=O)CNC(=O)[C@H](C)N | 102% (inactive)
9 | C[C@H]1c2ccccc2CN1CCCOc1cc2c(cc1OCC1CC1)C1(CCCC1)C(N)=N2 | 36.4% (inactive)
10 | O=C1NCCS(=O)(=O)/C1=C\C=C\c1cccc(C(F)(F)F)c1 | 18.2% (inactive)
11 | O=C(N/N=C/c1ccccc1Cl)c1ccccc1Nc1ccnc(C(F)(F)F)c1 | 14.6% (inactive)
12 | N#C/C(Sc1nc2sc3c(c2c(=O)n1Cc1ccccc1)CCCC3)=C1/SC=C(c2ccc(Cl)cc2)N1c1ccccc1 | 109% (inactive)
13 | CN(C)CC1C(=O)O[C@H]2[C@H]1CC/C(COC(=O)NCc1ccc(Cn3c(=O)sn(CCCI)c3=O)cc1)=C\CC[C@@]1(C)O[C@@H]21 (stereo not given in full) | 20.5% (inactive)
14 | CN1CCN(Cc2ccc(NC(=O)c3cncc(C#Cc4cnc(N)c5ncccc45)c3)cc2Cl)CC1 | 94.2% (inactive)
15 | COc1ccc(-n2c(=O)n(-c3ccc(-c4nc5ccc(F)cc5s4)cc3)c(=O)c3cccnc32)cc1 | 102% (inactive)
16 | CO[C@]12C=C/C(=C(/C(=O)OCc3cccnc3)C(=O)CCCCCCCC[C@]3(OC)C=C/C(=C(/C(=O)OCc4cccnc4)C(=O)CCCCCCCC1)O3)O2 | -42.4% (active)
17 | Nc1ccc(N)c2c1C(=O)c1cccc([N+](=O)[O-])c1C2=O | 67.3% (inactive)
18 | Nc1nc(Nc2ccc([N+](=O)[O-])cc2O)nc(C(Cl)(Cl)Cl)n1 | -36.6% (active)
19 | C=CCNc1nc(O)c(/C=C2\C=Nc3ncccc32)s1 | 21.1% (inactive)
20 | O=C(/C=C/c1ccc(Cl)cc1)c1ccc(-n2cc(CN3CCN(c4cc5c(cc4F)c(=O)c(C(=O)O)cn5C4CC4)CC3)nn2)cc1 | 82.2% (inactive)

Row | Compound | growth
21 | N=C(N)c1ccc(-c2ccc(-c3ccc(Cl)cc3Cl)s2)nc1 | 62.5% (inactive)
22 | COc1ccc(/C=C\c2cc(OC)c(OC)c(OC)c2)cc1OCC(=O)Nc1nc2ccccc2s1 | -2.64% (active)
23 | COc1ccc(CNc2ccc3nc(CCC4CCCCC4)[nH]c3c2)cc1 | 80.9% (inactive)
24 | Oc1ccc(C2OCCO2)c2cccnc12 | 49.4% (inactive)
25 | CN(C)CCOc1ccc(/C(=C(/CCCCCCCCCC[P+](c2ccccc2)(c2ccccc2)c2ccccc2)c2ccccc2)c2ccccc2)cc1 | -98.1% (active)
26 | O=C1c2c(c3c4cccnc4[nH]c3c3ccc4ccccc4c23)C(=O)N1O | 47.9% (inactive)
27 | COc1cc(C(=O)n2nc(NCCCc3ccccc3)c3cc(N)ccc32)cc(OC)c1OC | 99% (inactive)
28 | N#CC1=C(N)Oc2c(ccc3cccnc23)C1c1ccccc1 (stereo not given) | -47.4% (active)
29 | O=C(c1ccccc1)[C@@H](c1ccccc1)[C@]1(O)C(=O)Nc2ccccc21 | 98.4% (inactive)
30 | Cc1ccc(Nc2nc(N)nc(N)c2N=O)cc1Cl | 89.1% (inactive)
31 | Cc1c2ccncc2c(C)c2c1c1ccccc1n2CCCCCC(=O)O | 99.2% (inactive)
32 | Cc1ccc2c(c1)CC(O)CC1C(=O)N(CCO)CC(=O)N21 (stereo not given) | 106% (inactive)
33 | COc1ccc2c(c1)c(-c1nc(-c3cn(C)c4ccncc34)cs1)cn2C | -90% (active)
34 | C=C(C)[C@@H]1CC[C@]2(COCCCNCCCN)CC[C@]3(C)[C@H](CC[C@@H]4[C@@]5(C)CC[C@H](OCCCN)C(C)(C)[C@@H]5CC[C@]43C)[C@@H]12 | -91.2% (active)
35 | C#CCOc1cc(/C=N/Nc2nc(-c3ccc(OC)cc3)cs2)ccc1O | 94.7% (inactive)
36 | O=C1/C(=C/c2cccc(Br)c2)COc2ccc(O)c(O)c21 | -34.7% (active)
37 | Cc1ccc(C2(C)NC(=O)N(CC(=O)Nc3cccc(C)c3)C2=O)cc1 (stereo not given) | 108% (inactive)
38 | CNC1=C([N+](=O)[O-])C(c2ccc(OC)cc2)C(C#N)=C(c2ccc[nH]2)O1 (stereo not given) | 96% (inactive)
39 | CC(=O)O[C@H]1C[C@@]2(C)[C@@H](C[C@@H](O)[C@H]3[C@@]4(C)CC[C@H](N5CCCC5)[C@@H](C)[C@@H]4CC[C@@]32C)/C1=C(\CCC=C(C)C)C(=O)O | 99.7% (inactive)
40 | Nc1ccc(Cl)c2c(=O)c3ccccc3[nH]c12 | 86.3% (inactive)
